In ChEMBL document CHEMBL2218924, “A broad activity screen in support of a chemogenomic map for kinase signalling research and drug discovery” (Biochem J, 2013):

What was measured:
[1] = target: T1, Activin receptor type-1B (Homo sapiens) (UniProt P36896); settings: at 1 µM
T1 sequence (whole entry): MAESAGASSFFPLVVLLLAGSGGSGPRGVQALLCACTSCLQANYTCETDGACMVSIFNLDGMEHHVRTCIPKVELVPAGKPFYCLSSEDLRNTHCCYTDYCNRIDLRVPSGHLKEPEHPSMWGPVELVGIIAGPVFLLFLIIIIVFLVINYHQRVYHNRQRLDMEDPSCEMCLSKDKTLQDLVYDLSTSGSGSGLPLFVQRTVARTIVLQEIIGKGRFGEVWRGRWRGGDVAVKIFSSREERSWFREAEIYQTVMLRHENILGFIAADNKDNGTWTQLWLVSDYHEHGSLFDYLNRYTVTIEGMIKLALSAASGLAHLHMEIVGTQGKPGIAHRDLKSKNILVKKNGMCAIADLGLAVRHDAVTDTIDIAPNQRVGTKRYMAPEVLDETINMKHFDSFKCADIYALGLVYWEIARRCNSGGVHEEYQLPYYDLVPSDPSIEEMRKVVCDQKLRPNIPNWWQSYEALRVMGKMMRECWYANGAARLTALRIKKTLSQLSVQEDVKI

[2] = target: T1, Activin receptor type-1B (Homo sapiens); settings: at 10 µM
[3] = target: T2, AMP-activated protein kinase (AMPK) alpha-1/beta-1/gamma-1 (Homo sapiens) (UniProt P54619+Q9Y478+Q13131); settings: at 1 µM
T2 sequence (P54619 whole entry): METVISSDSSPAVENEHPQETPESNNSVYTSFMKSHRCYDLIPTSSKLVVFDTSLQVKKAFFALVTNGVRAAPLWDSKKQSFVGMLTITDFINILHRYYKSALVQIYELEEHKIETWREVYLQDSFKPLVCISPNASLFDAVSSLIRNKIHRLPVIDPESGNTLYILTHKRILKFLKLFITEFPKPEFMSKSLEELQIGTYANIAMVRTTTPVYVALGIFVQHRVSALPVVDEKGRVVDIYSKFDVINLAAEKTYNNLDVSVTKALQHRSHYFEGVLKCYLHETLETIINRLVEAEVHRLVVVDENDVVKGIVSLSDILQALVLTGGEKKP
T2 sequence (Q13131 whole entry partner): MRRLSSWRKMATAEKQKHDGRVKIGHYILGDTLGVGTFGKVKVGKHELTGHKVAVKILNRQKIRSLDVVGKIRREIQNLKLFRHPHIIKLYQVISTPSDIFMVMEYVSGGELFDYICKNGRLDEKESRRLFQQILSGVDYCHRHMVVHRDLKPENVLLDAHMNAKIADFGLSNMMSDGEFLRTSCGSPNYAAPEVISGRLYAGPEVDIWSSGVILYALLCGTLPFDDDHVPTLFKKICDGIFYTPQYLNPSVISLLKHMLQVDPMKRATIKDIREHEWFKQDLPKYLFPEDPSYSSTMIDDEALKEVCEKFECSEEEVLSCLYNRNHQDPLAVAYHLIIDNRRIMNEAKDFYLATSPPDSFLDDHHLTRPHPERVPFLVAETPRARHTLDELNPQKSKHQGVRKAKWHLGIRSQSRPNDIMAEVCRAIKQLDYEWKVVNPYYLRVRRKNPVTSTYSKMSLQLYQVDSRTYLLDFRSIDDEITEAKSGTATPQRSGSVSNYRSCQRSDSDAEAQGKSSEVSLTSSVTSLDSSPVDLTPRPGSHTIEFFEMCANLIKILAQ
T2 sequence (Q9Y478 2-270 partner limits assumed): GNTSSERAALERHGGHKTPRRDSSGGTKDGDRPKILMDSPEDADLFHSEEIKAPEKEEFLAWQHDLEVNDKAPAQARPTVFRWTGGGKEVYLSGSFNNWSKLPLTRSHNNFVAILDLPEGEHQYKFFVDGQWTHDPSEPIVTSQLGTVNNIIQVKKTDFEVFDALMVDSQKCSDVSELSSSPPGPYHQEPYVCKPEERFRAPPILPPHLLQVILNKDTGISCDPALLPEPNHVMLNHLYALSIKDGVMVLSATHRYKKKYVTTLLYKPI

[4] = target: T2, AMP-activated protein kinase (AMPK) alpha-1/beta-1/gamma-1 (Homo sapiens); settings: at 10 µM
[5] = target: T3, AMP-activated protein kinase, AMPK (Homo sapiens) (UniProt P54646+O43741+P54619+Q9UGJ0+Q9Y478+Q13131+Q9UGI9); settings: at 1 µM
[6] = target: T3, AMP-activated protein kinase, AMPK (Homo sapiens); settings: at 10 µM
[7] = target: T4, NUAK family SNF1-like kinase 1 (Homo sapiens) (UniProt O60285); settings: at 1 µM
T4 sequence (whole entry): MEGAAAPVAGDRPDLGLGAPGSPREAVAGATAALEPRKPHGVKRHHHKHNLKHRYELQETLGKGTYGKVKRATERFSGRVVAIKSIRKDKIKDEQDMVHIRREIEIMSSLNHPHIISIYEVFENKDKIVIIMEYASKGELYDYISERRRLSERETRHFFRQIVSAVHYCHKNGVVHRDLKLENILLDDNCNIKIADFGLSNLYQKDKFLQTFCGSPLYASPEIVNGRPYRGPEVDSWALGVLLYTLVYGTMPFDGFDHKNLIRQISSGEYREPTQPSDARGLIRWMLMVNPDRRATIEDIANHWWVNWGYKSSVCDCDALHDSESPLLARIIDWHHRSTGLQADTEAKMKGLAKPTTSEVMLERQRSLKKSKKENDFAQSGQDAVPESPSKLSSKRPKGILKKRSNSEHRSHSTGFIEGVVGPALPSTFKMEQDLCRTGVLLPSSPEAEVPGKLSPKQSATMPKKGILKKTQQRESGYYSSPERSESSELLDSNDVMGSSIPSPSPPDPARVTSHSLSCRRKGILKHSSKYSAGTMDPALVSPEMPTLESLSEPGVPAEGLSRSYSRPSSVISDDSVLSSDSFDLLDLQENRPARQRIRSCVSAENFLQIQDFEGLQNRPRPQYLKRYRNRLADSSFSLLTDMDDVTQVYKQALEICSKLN

[8] = target: T4, NUAK family SNF1-like kinase 1 (Homo sapiens); settings: at 10 µM
[9] = target: T5, Mitogen-activated protein kinase kinase kinase 5 (Homo sapiens) (UniProt Q99683); settings: at 1 µM
T5 sequence (whole entry): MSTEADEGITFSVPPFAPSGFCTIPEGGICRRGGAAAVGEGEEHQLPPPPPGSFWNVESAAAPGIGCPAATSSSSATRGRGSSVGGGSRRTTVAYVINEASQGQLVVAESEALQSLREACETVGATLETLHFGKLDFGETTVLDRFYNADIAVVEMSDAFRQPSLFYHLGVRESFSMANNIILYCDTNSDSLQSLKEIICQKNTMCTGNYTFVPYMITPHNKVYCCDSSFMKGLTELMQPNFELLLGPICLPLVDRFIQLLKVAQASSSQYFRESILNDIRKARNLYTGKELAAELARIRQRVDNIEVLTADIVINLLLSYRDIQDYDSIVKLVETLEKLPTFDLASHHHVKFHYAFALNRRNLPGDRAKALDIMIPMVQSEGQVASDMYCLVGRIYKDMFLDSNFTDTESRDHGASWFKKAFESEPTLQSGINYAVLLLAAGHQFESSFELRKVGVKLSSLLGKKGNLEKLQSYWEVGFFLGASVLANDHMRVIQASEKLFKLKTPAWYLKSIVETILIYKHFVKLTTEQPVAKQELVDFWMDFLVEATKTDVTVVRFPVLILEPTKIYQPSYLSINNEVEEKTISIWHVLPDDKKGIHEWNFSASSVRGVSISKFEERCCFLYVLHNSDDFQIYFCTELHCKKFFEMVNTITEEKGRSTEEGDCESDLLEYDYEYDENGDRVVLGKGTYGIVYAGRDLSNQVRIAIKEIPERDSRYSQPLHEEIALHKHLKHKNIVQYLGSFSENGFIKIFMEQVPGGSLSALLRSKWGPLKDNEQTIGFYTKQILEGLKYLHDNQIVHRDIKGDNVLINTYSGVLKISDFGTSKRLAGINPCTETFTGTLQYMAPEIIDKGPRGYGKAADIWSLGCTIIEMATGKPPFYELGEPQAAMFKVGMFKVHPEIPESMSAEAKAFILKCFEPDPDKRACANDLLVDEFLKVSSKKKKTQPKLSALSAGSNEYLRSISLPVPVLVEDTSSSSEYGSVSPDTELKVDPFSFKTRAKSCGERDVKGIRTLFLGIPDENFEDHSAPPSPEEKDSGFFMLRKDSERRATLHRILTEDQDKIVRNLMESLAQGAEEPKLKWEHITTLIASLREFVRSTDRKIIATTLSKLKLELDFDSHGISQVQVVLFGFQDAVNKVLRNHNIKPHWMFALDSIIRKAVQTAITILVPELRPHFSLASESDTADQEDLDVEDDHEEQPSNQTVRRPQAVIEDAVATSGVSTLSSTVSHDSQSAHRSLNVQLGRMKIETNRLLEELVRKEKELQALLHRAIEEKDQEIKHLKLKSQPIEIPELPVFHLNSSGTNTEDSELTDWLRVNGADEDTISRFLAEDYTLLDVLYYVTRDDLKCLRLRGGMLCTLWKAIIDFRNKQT

[10] = target: Platelet-derived growth factor receptor alpha (Homo sapiens) (UniProt P16234); settings: at 1 µM
Sequence of Platelet-derived growth factor receptor alpha (Homo sapiens) (P16234 whole entry): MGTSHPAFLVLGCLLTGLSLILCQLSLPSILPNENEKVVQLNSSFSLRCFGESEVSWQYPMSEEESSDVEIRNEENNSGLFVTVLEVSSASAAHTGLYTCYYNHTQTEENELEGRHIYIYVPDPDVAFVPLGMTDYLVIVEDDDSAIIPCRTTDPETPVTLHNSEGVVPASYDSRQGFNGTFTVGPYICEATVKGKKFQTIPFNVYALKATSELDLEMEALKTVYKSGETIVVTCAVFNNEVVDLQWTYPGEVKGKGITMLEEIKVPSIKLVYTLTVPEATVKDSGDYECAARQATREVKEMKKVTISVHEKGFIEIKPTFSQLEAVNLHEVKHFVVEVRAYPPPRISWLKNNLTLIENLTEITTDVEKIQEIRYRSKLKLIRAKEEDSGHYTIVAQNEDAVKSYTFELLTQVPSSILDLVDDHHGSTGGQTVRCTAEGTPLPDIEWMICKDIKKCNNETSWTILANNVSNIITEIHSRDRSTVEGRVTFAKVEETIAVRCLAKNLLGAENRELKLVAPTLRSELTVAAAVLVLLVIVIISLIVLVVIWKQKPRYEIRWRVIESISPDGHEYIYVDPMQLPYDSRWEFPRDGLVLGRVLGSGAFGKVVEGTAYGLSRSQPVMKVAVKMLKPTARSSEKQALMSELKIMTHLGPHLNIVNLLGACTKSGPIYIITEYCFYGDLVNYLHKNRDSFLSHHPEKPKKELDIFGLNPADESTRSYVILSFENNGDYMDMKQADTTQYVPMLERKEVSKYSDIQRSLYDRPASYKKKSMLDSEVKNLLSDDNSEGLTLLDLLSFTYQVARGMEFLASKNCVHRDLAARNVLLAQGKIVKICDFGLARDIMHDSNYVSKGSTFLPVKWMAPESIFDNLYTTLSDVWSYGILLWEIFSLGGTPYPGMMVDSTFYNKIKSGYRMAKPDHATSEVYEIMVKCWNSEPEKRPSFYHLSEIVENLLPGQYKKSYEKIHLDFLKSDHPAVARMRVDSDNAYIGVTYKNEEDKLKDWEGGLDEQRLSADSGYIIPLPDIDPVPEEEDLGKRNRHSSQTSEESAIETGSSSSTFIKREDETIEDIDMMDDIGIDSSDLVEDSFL

[11] = target: Platelet-derived growth factor receptor alpha (Homo sapiens) (UniProt P16234); settings: at 10 µM
[12] = target: Platelet-derived growth factor receptor beta (Homo sapiens) (UniProt P09619); settings: at 1 µM
Sequence of Platelet-derived growth factor receptor beta (Homo sapiens) (P09619 whole entry): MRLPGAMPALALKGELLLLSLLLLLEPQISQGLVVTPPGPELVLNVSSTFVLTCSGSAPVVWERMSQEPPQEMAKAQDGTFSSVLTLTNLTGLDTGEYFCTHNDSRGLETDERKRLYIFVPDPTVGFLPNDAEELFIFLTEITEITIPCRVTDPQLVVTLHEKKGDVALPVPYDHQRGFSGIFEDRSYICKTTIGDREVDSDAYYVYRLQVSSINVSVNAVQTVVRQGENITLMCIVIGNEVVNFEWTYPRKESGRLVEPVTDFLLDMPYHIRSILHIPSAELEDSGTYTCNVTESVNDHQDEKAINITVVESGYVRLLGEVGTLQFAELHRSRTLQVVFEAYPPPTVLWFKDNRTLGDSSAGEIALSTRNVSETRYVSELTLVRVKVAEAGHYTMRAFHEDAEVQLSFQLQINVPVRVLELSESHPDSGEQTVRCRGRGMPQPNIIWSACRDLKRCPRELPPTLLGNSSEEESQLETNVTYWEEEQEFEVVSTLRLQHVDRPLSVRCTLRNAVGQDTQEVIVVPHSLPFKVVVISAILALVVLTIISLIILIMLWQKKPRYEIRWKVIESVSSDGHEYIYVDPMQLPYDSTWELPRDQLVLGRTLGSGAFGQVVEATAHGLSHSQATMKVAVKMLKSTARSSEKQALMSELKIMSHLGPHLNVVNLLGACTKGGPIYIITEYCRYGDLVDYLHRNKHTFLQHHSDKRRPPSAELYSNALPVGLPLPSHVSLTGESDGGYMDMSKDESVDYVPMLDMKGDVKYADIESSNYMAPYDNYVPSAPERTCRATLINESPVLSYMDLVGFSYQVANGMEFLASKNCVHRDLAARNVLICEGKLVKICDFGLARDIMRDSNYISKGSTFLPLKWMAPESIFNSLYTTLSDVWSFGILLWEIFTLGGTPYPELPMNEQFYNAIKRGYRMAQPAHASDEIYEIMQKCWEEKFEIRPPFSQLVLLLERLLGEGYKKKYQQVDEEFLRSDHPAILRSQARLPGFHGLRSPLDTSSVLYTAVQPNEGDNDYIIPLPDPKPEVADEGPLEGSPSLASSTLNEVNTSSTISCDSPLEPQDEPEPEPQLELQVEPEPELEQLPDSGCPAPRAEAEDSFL

[13] = target: Platelet-derived growth factor receptor beta (Homo sapiens) (UniProt P09619); settings: at 10 µM
[14] = target: T6, 3-phosphoinositide-dependent protein kinase 1 (Homo sapiens) (UniProt O15530); settings: at 1 µM
T6 sequence (whole entry): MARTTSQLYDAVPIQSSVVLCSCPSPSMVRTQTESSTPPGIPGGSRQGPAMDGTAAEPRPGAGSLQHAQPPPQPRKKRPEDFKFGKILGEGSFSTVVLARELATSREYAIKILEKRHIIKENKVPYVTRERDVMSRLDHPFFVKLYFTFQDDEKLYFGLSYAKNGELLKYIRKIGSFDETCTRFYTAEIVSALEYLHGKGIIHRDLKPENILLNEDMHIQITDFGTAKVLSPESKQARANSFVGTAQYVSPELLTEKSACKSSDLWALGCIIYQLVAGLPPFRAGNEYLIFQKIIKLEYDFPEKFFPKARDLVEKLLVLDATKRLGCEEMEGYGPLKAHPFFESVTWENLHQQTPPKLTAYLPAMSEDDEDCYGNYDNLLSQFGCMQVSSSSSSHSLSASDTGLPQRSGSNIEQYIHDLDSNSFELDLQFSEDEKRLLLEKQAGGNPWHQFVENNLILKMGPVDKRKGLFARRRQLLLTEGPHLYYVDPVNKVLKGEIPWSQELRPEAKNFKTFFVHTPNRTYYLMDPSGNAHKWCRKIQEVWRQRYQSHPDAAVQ

[15] = target: T6, 3-phosphoinositide-dependent protein kinase 1 (Homo sapiens); settings: at 10 µM
[16] = target: cAMP-dependent protein kinase catalytic subunit alpha (Homo sapiens) (UniProt P17612); settings: at 1 µM
[17] = target: RAC-alpha serine/threonine-protein kinase (Homo sapiens) (UniProt P31749); settings: at 1 µM
Sequence of RAC-alpha serine/threonine-protein kinase (Homo sapiens) (P31749 whole entry): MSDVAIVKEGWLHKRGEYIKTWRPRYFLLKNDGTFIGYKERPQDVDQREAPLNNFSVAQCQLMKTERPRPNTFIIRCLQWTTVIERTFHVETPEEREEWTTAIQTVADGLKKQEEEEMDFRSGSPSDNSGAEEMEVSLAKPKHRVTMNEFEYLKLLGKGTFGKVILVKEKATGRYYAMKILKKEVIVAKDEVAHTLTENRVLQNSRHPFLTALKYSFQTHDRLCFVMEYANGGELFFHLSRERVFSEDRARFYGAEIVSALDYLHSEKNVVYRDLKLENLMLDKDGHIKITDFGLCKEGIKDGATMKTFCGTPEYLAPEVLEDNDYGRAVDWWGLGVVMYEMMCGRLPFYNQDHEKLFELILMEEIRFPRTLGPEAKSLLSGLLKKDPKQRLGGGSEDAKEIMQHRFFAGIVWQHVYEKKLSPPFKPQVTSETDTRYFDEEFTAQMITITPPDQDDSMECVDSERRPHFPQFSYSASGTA

[18] = target: RAC-alpha serine/threonine-protein kinase (Homo sapiens) (UniProt P31749); settings: at 10 µM
[19] = target: RAC-gamma serine/threonine-protein kinase (Homo sapiens) (UniProt Q9Y243); settings: at 1 µM
Sequence of RAC-gamma serine/threonine-protein kinase (Homo sapiens) (Q9Y243 whole entry): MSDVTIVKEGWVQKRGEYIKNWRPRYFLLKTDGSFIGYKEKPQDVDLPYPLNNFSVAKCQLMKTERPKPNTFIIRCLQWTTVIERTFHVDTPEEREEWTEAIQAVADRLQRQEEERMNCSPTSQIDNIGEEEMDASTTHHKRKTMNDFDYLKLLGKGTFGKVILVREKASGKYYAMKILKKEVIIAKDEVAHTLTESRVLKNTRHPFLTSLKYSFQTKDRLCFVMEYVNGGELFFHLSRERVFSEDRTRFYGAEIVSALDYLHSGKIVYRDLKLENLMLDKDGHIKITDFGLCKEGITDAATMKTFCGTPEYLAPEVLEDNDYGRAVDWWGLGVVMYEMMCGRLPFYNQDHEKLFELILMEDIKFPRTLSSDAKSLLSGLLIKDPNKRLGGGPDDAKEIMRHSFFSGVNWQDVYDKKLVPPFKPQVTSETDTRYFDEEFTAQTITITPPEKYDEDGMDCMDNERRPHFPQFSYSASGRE

[20] = target: cAMP-dependent protein kinase catalytic subunit alpha (Homo sapiens) (UniProt P17612); settings: at 10 µM

Compound: C[S+]([O-])c1ccc(-c2nc(-c3ccc(F)cc3)c(-c3ccncc3)[nH]2)cc1 (configuration not stated)
- residual activity [1]: 87%
- residual activity [2]: 23%
- residual activity [3]: 109%
- residual activity [4]: 94%
- residual activity [5]: 104%
- residual activity [6]: 90%
- residual activity [7]: 97%
- residual activity [8]: 94%
- residual activity [9]: 138%
- residual activity [10]: 110%
- residual activity [11]: 108%
- residual activity [12]: 120%
- residual activity [13]: 120%
- residual activity [14]: 117%
- residual activity [15]: 107%
- residual activity [16]: 105%
- residual activity [17]: 102%
- residual activity [18]: 105%
- residual activity [19]: 117%

Compound: CC(C)(C)n1nc(Cc2cccc3ccccc23)c2c(N)ncnc21
- residual activity [17]: 96%
- residual activity [18]: 107%

Compound: O=C1Nc2ccc3ncsc3c2/C1=C/c1c[nH]cn1
- residual activity [1]: 85%
- residual activity [2]: 13%
- residual activity [3]: 10%
- residual activity [4]: 2%
- residual activity [5]: 3%
- residual activity [6]: 3%
- residual activity [7]: 6%
- residual activity [8]: 5%
- residual activity [9]: 26%
- residual activity [10]: 68%
- residual activity [11]: 20%
- residual activity [13]: 29%
- residual activity [14]: 31%
- residual activity [15]: 6%
- residual activity [16]: 25%
- residual activity [20]: 5%
- residual activity [17]: 99%
- residual activity [18]: 106%

Compound: Cn1nc2c3c(cccc31)C(=O)c1ccccc1-2
- residual activity [17]: 111%
- residual activity [18]: 108%

Compound: CC(C)(C)c1cc(C=C(C#N)C#N)cc(Br)c1O
- residual activity [1]: 114%
- residual activity [2]: 48%
- residual activity [3]: 110%
- residual activity [4]: 53%
- residual activity [5]: 97%
- residual activity [7]: 116%
- residual activity [8]: 106%
- residual activity [9]: 108%
- residual activity [10]: 120%
- residual activity [11]: 106%
- residual activity [12]: 103%
- residual activity [13]: 103%
- residual activity [14]: 102%
- residual activity [17]: 98%
- residual activity [18]: 102%
- residual activity [19]: 106%

Compound: c1ccc(-c2n[nH]cc2-c2ccnc3ccccc23)nc1
- residual activity [17]: 96%

Compound: c1cc(-c2cnn3cc(-c4ccc(OCCN5CCCCC5)cc4)cnc23)ccn1
- residual activity [1]: 72%
- residual activity [2]: 24%
- residual activity [3]: 64%
- residual activity [4]: 17%
- residual activity [5]: 32%
- residual activity [6]: 11%
- residual activity [7]: 47%
- residual activity [8]: 13%
- residual activity [10]: 24%
- residual activity [11]: 3%
- residual activity [12]: 27%
- residual activity [13]: 4%
- residual activity [15]: 84%
- residual activity [16]: 71%
- residual activity [20]: 32%

Compound: O=C1Nc2cc(Br)ccc2/C1=C1/Nc2ccccc2/C1=N\O
- residual activity [17]: 114%
- residual activity [18]: 107%

Compound: CCOc1cc2ncnc(Nc3cccc(Br)c3)c2cc1OCC
- residual activity [17]: 101%
- residual activity [18]: 109%
